Test results: PubChem BioAssay (NCATS)
Records with an inconclusive call do not appear. Entries that show only a call come without a potency. A structure can be active in one record and inactive in another. Activity calls are given as the source filed them. The call rests on the fitted dose curve.

Biological target: Vitamin D3 receptor (Homo sapiens) (UniProt P11473)
Assay: qHTS assay for small molecule antagonists of vitamin D receptor signaling (AID 588541)
Conditions: HEK293T VDR-UAS-bla, beta-lactamase ratio, antagonist mode; series mostly up to 76.7 µM
Text: NIH Chemical Genomics Center [NCGC]
U.S. Environmental Protection Agency [EPA]
National Institutes of Environmental Health Sciences [NIEHS]
National Toxicology Program [NTP]
The Vitamin D receptor (VDR) is a member of nuclear hormone receptor superfamily and it plays a critical role in calcium homeostasis and bone metabolism. It plays a role in inducing cell differentiation, inhibiting cell growth and in thrombogenicity. So, VDR that mediates these effects represents a pharmacological target in prevention and treatment of hyperproliferative malignancies, such as cancer and psoriasis, cardiovascular, immunological, inflammatory and renal diseases etc.
NCGC Assay Protocol Summary
Using a beta-lactamase reporter-gene under control of Vitamin D receptor (VDR) response element, a cell-based assay [GeneBLAzer (VDR -UAS-bla assay developed by Invitrogen] was used to measure VDR ligands signaling. GeneBLAzer VDR -UAS-bla HEK293T cells were used with assay medium containing 2% charcoal-stripped FBS. The assay was performed in clear bottom black Greiner 1536-well plates. Library compounds were measured for their ability to inhibit the reporter gene activity. Compounds were screened in a titration series in 1536-well format. The fluorescence intensity (405 nm excitation, 460/530 nm emission) was measured using an EnVision plate reader. Data was normalized relative to 1-alpha,25-Dihydroxy vitaminD3 control (50 nM, 100%) and DMSO only wells (basal, 0%). Concentration-response titration points for each compound were fitted to the Hill equation yielding concentrations of half-maximal inhibition (IC50) and maximal response (efficacy) values.
qHTS protocol for VDR beta-lactamase assay in antagonist mode
[Step] [Parameter] [Value] [Description]
1. Reagent; 5 uL; 2000 cells/well
2. Incubation; 37 C for 5 hrs
4. Controls (DMSO); 23 nL,
5. Agonist (Stimulator); 1uL; 1-alpha,25-Dihydroxy vitaminD3 at 50 nM and 3 nM final concentrations
6. Incubation; 37 C for 16 hrs
7. Detection reagent; 1 uL of CCF4-dye
8. Incubation; RT for 2 hrs
9. Detection; Fluorescence; Envision plate reader

Sequence of Vitamin D3 receptor (Homo sapiens) (P11473 whole entry, looked up): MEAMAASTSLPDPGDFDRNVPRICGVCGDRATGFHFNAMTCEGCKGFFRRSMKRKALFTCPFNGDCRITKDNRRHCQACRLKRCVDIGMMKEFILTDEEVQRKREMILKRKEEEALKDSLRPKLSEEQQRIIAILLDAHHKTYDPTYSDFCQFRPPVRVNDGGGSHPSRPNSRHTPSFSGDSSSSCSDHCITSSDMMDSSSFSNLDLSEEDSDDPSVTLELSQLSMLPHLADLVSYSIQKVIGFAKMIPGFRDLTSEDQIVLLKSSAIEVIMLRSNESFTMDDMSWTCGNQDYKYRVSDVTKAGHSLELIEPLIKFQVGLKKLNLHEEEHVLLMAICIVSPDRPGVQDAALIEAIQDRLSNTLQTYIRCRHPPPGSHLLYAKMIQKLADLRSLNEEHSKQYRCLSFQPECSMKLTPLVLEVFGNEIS

SMILES	Potency
CCOP(=S)(OCC)Oc1ccc(S(C)=O)cc1 (stereo not given)	inactive
CCOP(=O)(OCC)SCSP(=S)(OCC)OCC	inactive
O=C(O)C(F)(F)C(F)(F)C(F)(F)C(F)(F)C(F)(F)C(F)(F)C(F)(F)C(F)(F)F	inactive
Nc1cccc(Cl)c1Cl	inactive
Nc1ccccc1C(=O)OCCc1ccccc1	inactive
COC(=O)c1c(C(F)F)nc(C(F)(F)F)c(C2=NCCS2)c1CC(C)C	inactive
CC(C)(C)N(NC(=O)c1ccc(Cl)cc1)C(=O)c1ccccc1	inactive
Cc1c(COC(=O)C2C(/C=C(\Cl)C(F)(F)F)C2(C)C)cccc1-c1ccccc1 (stereo not given)	inactive
CCCCCCCCCCCCN(C)C	inactive
CCOP(=O)(OCC)SCSCC	inactive
CSc1nc(NC(C)C)nc(NC(C)C)n1	inactive
CCNc1nc(NC(C)C)nc(SC)n1	inactive
O=C(CCl)c1ccccc1	35.5 µM (active) and inactive
CNC(=O)N(C)c1nc2ccccc2s1	inactive
CCCCN(CC)c1c([N+](=O)[O-])cc(C(F)(F)F)cc1[N+](=O)[O-]	inactive
CN/C(=N/[N+](=O)[O-])NCC1CCOC1 (stereo not given)	inactive
CCNc1nc(NCC)nc(SC)n1	inactive
CCNS(=O)(=O)C(F)(F)C(F)(F)C(F)(F)C(F)(F)C(F)(F)C(F)(F)C(F)(F)C(F)(F)F	inactive
CCC(CC)Nc1c([N+](=O)[O-])cc(C)c(C)c1[N+](=O)[O-]	inactive
O=S(=O)(c1ccc(O)cc1)c1ccc(O)cc1	inactive

SMILES	Potency
N#CC(Cl)Cl	inactive
O=[As](O)(O)O	inactive
CCOP(=S)(OCC)OC(Cl)C(Cl)(Cl)Cl (stereo not given)	inactive
Clc1ccc(C2(Cn3cncn3)CC(Br)CO2)c(Cl)c1 (stereo not given)	inactive
CC1(C(=O)Nc2ccc(O)c(Cl)c2Cl)CCCCC1	inactive
CCCCCCCCn1sccc1=O	22.4 µM (active)
O=[N+]([O-])Nc1nccn1Cc1ccc(Cl)nc1	inactive
CCC(C)(C)c1cc(-n2nc3ccccc3n2)c(O)c(C(C)(C)CC)c1	inactive
CCS(=O)(=O)c1cccnc1S(=O)(=O)NC(=O)Nc1nc(OC)cc(OC)n1	inactive
CCOP(=S)(OCC)Oc1nc(Cl)n(C(C)C)n1	inactive
CCC[CH2][Sn]([CH2]CCC)([CH2]CCC)[O][Sn]([CH2]CCC)([CH2]CCC)[CH2]CCC	22.4 µM (active)
CC(C)(C)C(O)C(Oc1ccc(-c2ccccc2)cc1)n1cncn1 (stereo not given)	inactive
CCCSP(=O)(OCC)Oc1ccc(Br)cc1Cl (stereo not given)	inactive
O=C1C2(Cl)C3(Cl)C4(Cl)C(Cl)(Cl)C5(Cl)C3(Cl)C1(Cl)C5(Cl)C24Cl (stereo not given)	39.8 µM (active) and inactive
CCOP(=S)(OCC)SCSP(=S)(OCC)OCC	inactive
COC(=O)c1sccc1S(=O)(=O)NC(=O)Nc1nc(C)nc(OC)n1	inactive
C/C(=N\NC(=O)Nc1cc(F)cc(F)c1)c1ncccc1C(=O)O	inactive
CCNc1nc(NC(C)C)nc(OC)n1	inactive
CCOP(=O)(NC(C)C)Oc1ccc(S(C)(=O)=O)c(C)c1 (stereo not given)	inactive
COCC(=O)N(c1c(C)cccc1C)[C@H](C)C(=O)OC	inactive
